In PubChem BioAssay AID1159580 (chemical genetic matrix, 2015):
Several values for one entry are separate records, joined by “and”; a condition that tells them apart may be missing. Identical values can stand only once. Screen size: about 5,500 compounds; about 2,000 (36%) were called active. Roughly 18% stayed inconclusive and do not appear here. Cut-off read from the data, not from the text of the source: active = normalized growth mostly below about 0.91 (no sharp cut-off); inconclusive = no clear call, values can overlap the other calls; inactive = mostly above about 0.92. The list shows a part of the results.

Test: chemical genetic growth profiling, strain panel (AID 1159580);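 note: tested at 20 µM; growth read once vehicle control cultures reached saturation at 30 °C; 1 = growth at the plate median or of vehicle wells; lower values mean less growth of the strain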
Settings: S. cerevisiae deletion strains, growth OD

Measured: normalized growth

CCCN(CCC)S(=O)(=O)c1ccc(C(=O)O)cc1
inactive: locus YAL013W, strain DEP1, stronger effect = lower value 0.992 | locus YAL021C, strain ccr4, stronger effect = lower value 0.998 | locus YAL026C, strain drs2, stronger effect = lower value 0.999 | locus YAL030W, strain snc1, stronger effect = lower value 0.992 | locus YBL061C, strain skt5, stronger effect = lower value 0.991 | locus YBR009C, strain hhf1, stronger effect = lower value 0.997 | locus YBR021W, strain FUR4, stronger effect = lower value 0.945 | locus YBR023C, strain chs3, stronger effect = lower value 0.994 | locus YBR171W, strain sec66, stronger effect = lower value 0.968 | locus YBR229C, strain ROT2, stronger effect = lower value 1 | locus YBR231C, strain swc5, stronger effect = lower value 0.955 | locus YBR279W, strain paf1, stronger effect = lower value 0.996 | locus YCL011C, strain gbp2, stronger effect = lower value 1 | locus YCL016C, strain dcc1, stronger effect = lower value 1 | locus YCL029C, strain bik1, stronger effect = lower value 1.02 | locus YCL069W, strain vba3, stronger effect = lower value 0.981 | locus YCR088W, strain abp1, stronger effect = lower value 0.993 | locus YDL005C, strain med2, stronger effect = lower value 0.987 | locus YDL035C, strain GPR1, stronger effect = lower value 0.998 | locus YDL040C, strain nat1, stronger effect = lower value 0.99 | locus YDL074C, strain BRE1, stronger effect = lower value 0.998 | locus YDL101C, strain DUN1, stronger effect = lower value 1.01 | locus YDL134C, strain PPH21, stronger effect = lower value 1 | locus YDL185W, strain tfp1, stronger effect = lower value 1.01 | locus YDL192W, strain arf1, stronger effect = lower value 1.01 | locus YDR001C, strain nth1, stronger effect = lower value 0.987 | locus YDR069C, strain doa4, stronger effect = lower value 0.987 | locus YDR101C, strain arx1, stronger effect = lower value 1 | locus YDR137W, strain rgp1, stronger effect = lower value 1.01 | locus YDR150W, strain NUM1, stronger effect = lower value 0.998 | locus YDR159W, strain sac3, stronger effect = lower value 1 | locus YDR162C, strain NBP2, stronger effect = lower value 0.999 | locus YDR195W, strain ref2 0.933 | locus YDR297W, strain sur2, stronger effect = lower value 0.998 | locus YDR318W, strain mcm21, stronger effect = lower value 1.02 | locus YDR334W, strain swr1, stronger effect = lower value 0.997 | locus YDR335W, strain msn5, stronger effect = lower value 0.992 | locus YDR388W, stronger effect = lower value 1.01 | locus YDR392W, strain spt3, stronger effect = lower value 1.01 | locus YDR502C, strain sam2, stronger effect = lower value 1.02 | locus YEL003W, strain gim4, stronger effect = lower value 0.99 | locus YEL037C, strain rad23, stronger effect = lower value 0.993 | locus YEL061C, strain CIN8 (second series), stronger effect = lower value 0.982 | locus YEL061C, strain CIN8, stronger effect = lower value 1 | locus YER015W, strain faa2, stronger effect = lower value 0.999 | locus YER016W, strain bim1, stronger effect = lower value 0.994 | locus YER110C, stronger effect = lower value 1.01 | locus YER111C, strain swi4, stronger effect = lower value 0.979 | locus YER155C, strain BEM2 (second series), stronger effect = lower value 0.978 | locus YER155C, strain BEM2, stronger effect = lower value 1.01 | locus YER167W, strain BCK2, stronger effect = lower value 1 | locus YFR010W, strain ubp6, stronger effect = lower value 0.983 | locus YGL078C, strain dbp3, stronger effect = lower value 1.01 | locus YGL086W, strain mad1, stronger effect = lower value 1 | locus YGL167C, strain pmr1, stronger effect = lower value 0.991 | locus YGL173C, strain kem1, stronger effect = lower value 0.976 | locus YGL227W, strain vid30, stronger effect = lower value 0.988 | locus YGL240W, strain doc1, stronger effect = lower value 0.976 | locus YGL248W, strain PDE1, stronger effect = lower value 1 | locus YGL253W, strain hxk2, stronger effect = lower value 1 | locus YGR078C, strain PAC10, stronger effect = lower value 0.967 | locus YGR135W, strain pre9, stronger effect = lower value 1.03 | locus YGR229C, strain SMI1, stronger effect = lower value 0.982 | locus YGR252W, strain gcn5, stronger effect = lower value 1 | locus YHR013C, strain ard1, stronger effect = lower value 0.986 | locus YHR027C, strain rpn1, stronger effect = lower value 0.999 | locus YHR030C, strain SLT2, stronger effect = lower value 1 and 1.02 | locus YHR079C, strain IRE1 (second series), stronger effect = lower value 1.01 | locus YHR079C, strain IRE1, stronger effect = lower value 1.01 | locus YHR094C, strain hxt1, stronger effect = lower value 1.01 | locus YHR129C, strain ARP1, stronger effect = lower value 1.01 | locus YHR142W, strain chs7, stronger effect = lower value 1 | locus YHR200W, strain rpn10, stronger effect = lower value 1.01 | locus YIL066C, strain RNR3, stronger effect = lower value 0.996 | locus YIL073C, strain SPO22, stronger effect = lower value 1.08 | locus YIL125W, strain kgd1, stronger effect = lower value 1.01 | locus YIR030C, strain dcg1, stronger effect = lower value 1 | locus YJL092W, strain hpr5, stronger effect = lower value 0.981 | locus YJL095W, strain BCK1 (second series), stronger effect = lower value 0.995 | locus YJL095W, strain BCK1, stronger effect = lower value 1.02 | locus YJL115W, strain asf1, stronger effect = lower value 0.989 | locus YJL129C, strain trk1, stronger effect = lower value 0.99 | locus YJL134W, strain LCB3, stronger effect = lower value 0.997 | locus YJL154C, strain vps35, stronger effect = lower value 0.99 | locus YJL164C, strain tpk1, stronger effect = lower value 1.01 | locus YJL166W, strain qcr8, stronger effect = lower value 0.966 | locus YJL168C, strain set2, stronger effect = lower value 1 | locus YJL187C, strain SWE1 (second series), stronger effect = lower value 1.01 | locus YJL187C, strain SWE1, stronger effect = lower value 0.991 | locus YJR043C, strain POL32, stronger effect = lower value 1 | locus YJR066W, strain TOR1, stronger effect = lower value 0.965
